About 4,800 (1.3%) of roughly 370,000 compounds were called active. Shown is part of a subset that was picked to be rich in actives. A number with no mark means an inactive call.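 Rule for the calls: active = inhibition above about 21% made by adding two undisclosed values (limit read from the data); inactive = the rest.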

Sequence of Protein arginine N-methyltransferase 1 (Homo sapiens) (Q99873 whole entry, looked up): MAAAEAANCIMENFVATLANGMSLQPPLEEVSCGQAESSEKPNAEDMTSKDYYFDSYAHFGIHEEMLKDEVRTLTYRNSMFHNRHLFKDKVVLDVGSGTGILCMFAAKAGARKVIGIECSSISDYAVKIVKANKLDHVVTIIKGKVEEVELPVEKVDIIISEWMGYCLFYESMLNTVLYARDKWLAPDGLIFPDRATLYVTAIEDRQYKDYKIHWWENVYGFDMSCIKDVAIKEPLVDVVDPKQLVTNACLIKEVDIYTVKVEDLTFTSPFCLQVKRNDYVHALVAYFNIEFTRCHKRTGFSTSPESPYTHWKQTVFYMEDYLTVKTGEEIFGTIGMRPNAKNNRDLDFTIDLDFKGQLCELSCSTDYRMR

This assay has as its target Protein arginine N-methyltransferase 1 (Homo sapiens) (UniProt Q99873). Kind of assay: human PRMT1 activity-probe blockers – biochemical, fluorescence polarization, primary screen (AID 652257). The following applies: recombinant PRMT1, activity-based probe fluorescence polarization; at 2.79 µM; hits give high values. A general note: Fluorescence polarisation rises when a labelled molecule tumbles more slowly, as on binding a larger partner.
For `O=S1(=O)c2ccc(Br)cc2OC[C@H](Cc2ccccc2)N1Cc1cn(Cc2ccccc2)nn1`, the inhibition (commonly the relative decrease from the control value, in per cent) is 4.16%.

Regarding `C[C@H]1CCC/C=C/C(=O)c2c(O)cc(O)cc2CC(=O)O1`, the inhibition was 7.7%.

Regarding `COC(=O)[C@H](C(C)C)N1CCc2nnn(Cc3ccc(C)cc3)c2-c2ccccc2S1(=O)=O`, the inhibition is 0.49%.

On to `C=C1C(C(C)C)N(C)C2=NC(c3ccccc3)CC(=O)N12` (stereo not given), for which the inhibition is -3.21%.

Take `O=C(CN1CCC(NC(=O)NCc2ccccc2)CC1)Nc1ccc2c(c1)OCCO2`: the inhibition was 2.96%.

With `CC(NCc1ccco1)C(=O)N1CCCCC1` (stereo not given), the inhibition was -2.09%.

As for `CCOc1cc(C2/C(=C(/O)c3ccc(S(=O)(=O)N4CCCCC4)cc3)C(=O)C(=O)N2CCOC)ccc1O` (stereo not given), the inhibition was 28.9% (active).

Consider `CCC(C)[C@@H](C(=O)OC)N(CCc1cn(Cc2ccccc2)nn1)S(=O)(=O)c1ccccc1Br` (stereo not given in full), for which the inhibition is 1.11%.

With `Cc1ccc(-c2nn(-c3cccc(F)c3)cc2CNCCc2ccncc2)o1`, the inhibition was -2.78%.

As to `Cc1sc(NC(=O)C2C3CCC(O3)C2C(=O)O)c(C(=O)OC(C)C)c1-c1ccc(Cl)cc1` (stereo not given), the inhibition was 22.5% (active).

Take `Cc1ccc(S(=O)(=O)CCC(=O)OCC(=O)N(C)C2CCS(=O)(=O)C2)cc1` (stereo not given): the inhibition was 1.31%.

For the molecule `CCOC(=O)C1=C(CSc2nnnn2C)N(C)C(=O)NC1c1ccccc1` (stereo not given), the inhibition is -1.87%.

Consider `COc1ccc2c(c1)CN1CN(CCc3ccccc3)S(=O)(=O)CC21` (stereo not given), for which the inhibition was -7.45%.

For `COc1ccc(-c2cc(-c3nnc(SCc4ccc([N+](=O)[O-])cc4)n3N)[nH]n2)cc1`, the inhibition was -4.36%.

With `COc1ccc(Cn2ccc3ccc(-c4ccc5ccn(Cc6ccccc6C)c5c4)cc32)cc1`, the inhibition is 5.02%.

Turning to `COc1cc(NC(=S)N2CCCC(C)C2)cc(OC)c1OC` (stereo not given), the inhibition was 5.72%.

`Clc1ccc(Nc2ccc3ccccc3n2)cc1`: the inhibition was -3.42%.

Consider `Cc1ccc(C(NC(=O)N2CCCC2)C(Cl)(Cl)Cl)cc1F` (stereo not given), for which the inhibition is -0.94%.

On to `CN(C)c1ccc(NC(=O)NC2CCCCN(Cc3ccc(Cl)cc3)C2=O)cc1` (stereo not given), for which the inhibition was 4.83%.

For `Cc1ccc(SC(C)C(=O)NCc2ccc(F)cc2)cc1` (stereo not given), the inhibition was -5.15%.

As to `COC(=O)N1Cc2ccnnc2CC1c1ccccc1Br` (stereo not given), the inhibition was -1.59%.

As for `CCn1c(=O)n2n(c1=O)[C@@]1(C=C3CCCC[C@H]32)N=C(NC(=O)c2ccccc2)N(Cc2ccccc2)[C@H]1Cc1ccccc1`, the inhibition was -0.64%.

Turning to `c1ccc(C2CNCc3c2ccc2ccccc32)cc1` (stereo not given), the inhibition was 2.21%.

Regarding `O=C(O)C1CCN(S(=O)(=O)N2CCOCC2)CC1`, the inhibition is 0.67%.

Take `Cc1ccc2nc(CN(C)C(=O)[C@@H](Cc3ccccc3)NC(=O)[C@H]3O[C@@H](n4ccc(=O)[nH]c4=O)[C@H](O)[C@@H]3O)[nH]c2c1`: the inhibition was 1.16%.

Take `CCOc1ccc(NC(=O)C(C)N2C(=O)c3ccccc3C2=O)cc1` (stereo not given): the inhibition was -1.49%.

For the molecule `COc1ccccc1-c1nnc(NC(=O)c2ccc3ncsc3c2)o1`, the inhibition is 9.47%.

Consider `O=C(NCc1ccco1)C1CCCN(S(=O)(=O)c2ccc(Cl)s2)C1` (stereo not given), for which the inhibition is -5.05%.

With `COc1ccc(C)cc1NC(=S)Nc1ccccc1SC`, the inhibition was 1.24%.

For the molecule `Cc1nc2ccc(S(=O)(=O)NCC(=O)O)cc2s1`, the inhibition is 36.9% (active).

On to `CCOc1ccc(CN(Cc2ccco2)C(c2cccs2)c2nnnn2C(C)(C)C)cc1` (stereo not given), for which the inhibition is 2.59%.

On to `Cc1ccc(S(=O)(=O)NCCC(c2ccccc2)c2ccccc2)cc1C(=O)O`, for which the inhibition is -5.2%.

As for `CCOc1cnc(C(=O)NNC(=O)c2ccccc2Br)o1`, the inhibition was 0.46%.

For the molecule `C#CCN([C@H](C(=O)OC)C(C)CC)S(=O)(=O)c1ccccc1Br` (stereo not given in full), the inhibition was 1.85%.

`O=C(CSc1nnc(COc2ccccc2)n1Cc1ccco1)c1ccc2ccccc2c1`: the inhibition was 4.78%.

`COc1ccc([N+](=O)[O-])cc1NC(=O)COC(=O)/C=C/c1ccco1`: the inhibition was 5.77%.

Take `O=C(O)c1c(NC(=O)N2CCCC2)sc2c1CCCC2`: the inhibition was 4.25%.

As for `CCC(c1nnnn1Cc1ccco1)N(CCc1ccccc1)Cc1cc2ccc(OC)cc2[nH]c1=O` (stereo not given), the inhibition is 44.2% (active).

In the case of `O=c1[nH]c2c(c(=O)n1-c1ccccc1)CCO2`, the inhibition was 3.18%.

For the molecule `CN(Cc1ccc(F)cc1)C(=O)COc1ccc2ccccc2c1`, the inhibition is 6.77%.

Regarding `Cc1ccc(C(=O)N(Cc2ccccn2)CC2CCCO2)cc1` (stereo not given), the inhibition was -2.09%.

Regarding `CCC(=O)Nc1ccc2c(c1)C(=O)N(C)[C@@H]1CC[C@@H](CC(=O)NCCc3ccccc3)O[C@H]1CO2`, the inhibition is 1.16%.

With `CCCn1c(C)cc(-c2csc(NC(=O)CCc3nc4ccccc4c(=O)[nH]3)n2)c1C`, the inhibition was 9.77%.

In the case of `Brc1ccccc1C1N=C(c2ccccc2)NO1` (stereo not given), the inhibition was 3.27%.

Regarding `O=C(Nc1cc(F)cc(F)c1)OC1CCC12CCC(c1ccccc1)CC2` (stereo not given), the inhibition is -0.51%.

Regarding `CCCC[C@H]1C2CC(OC(=O)NCc3ccccc3)C(C2)[C@H]2CCCCN21` (stereo not given in full), the inhibition is 1.74%.

`CSc1cc(C)[nH]c(=O)n1`: the inhibition is 2.31%.

On to `O=C(c1ccc[nH]c1=S)N1CCN(S(=O)(=O)c2ccc(Br)cc2Cl)CC1`, for which the inhibition was 31.8% (active).

In the case of `CCC(c1ccc(NC(=O)OC(C)(C)C)cc1)c1cc(OC)cc(OC)c1` (stereo not given), the inhibition is 0.65%.

Consider `Cc1cc2c(c(=O)n1Cc1ccco1)C(c1ccccc1)C(C#N)=C(N)O2` (stereo not given), for which the inhibition was 36.6% (active).

Turning to `CCCCCCCCNS(=O)(=O)/C=C/c1cc(C)ccc1CNC(=O)OC(C)(C)C`, the inhibition is -0.82%.

For the molecule `Cc1ccccc1-n1c(SCC(=O)Nc2cccc3ccccc23)nc(O)cc1=O`, the inhibition was 27.6% (active).

As to `O=C1OC(NC(=O)c2ccccc2)C(N2CCOCC2)=C1Cl` (stereo not given), the inhibition was 0.25%.

`C=CS(=O)(=O)N(Cc1nnn(Cc2ccccc2)c1Br)[C@H](C(=O)OC)C(C)C`: the inhibition is -6.2%.

`COc1ccc(N2C(=O)/C(=C\c3ccco3)N=C2SCC(N)=O)cc1Cl`: the inhibition was 25.5% (active).

Turning to `CC(=O)O[C@@]1(C(C)=O)CCC2[C@H]3C=C(C)C4=CC(=O)CC[C@@]4(C)C3CC[C@]21C` (stereo not given in full), the inhibition was -2.39%.

As for `C[C@H]1CN([C@@H](C)CO)S(=O)(=O)c2ccc(Br)cc2O[C@H]1CN(C)C(=O)c1cnccn1`, the inhibition is -6.2%.

For `CC(C)(C)C1C/C(=C/c2ccco2)C(=O)/C(=C/c2ccco2)C1` (stereo not given), the inhibition was 24.6% (active).

On to `Cc1ccc(Cc2cnc(N)s2)o1`, for which the inhibition is 40.4% (active).

For the molecule `COC(=O)[C@]1(Cc2ccccc2)NC=C(C(=O)c2ccccc2)[C@@H]1c1cccc(OC)c1`, the inhibition was 2.58%.

For the molecule `CC[C@@H](CCC(=O)N(c1ccccc1)c1ccccc1)C1CC1`, the inhibition was -2.74%.

As to `CC(=O)C1(C(=O)Nc2nccs2)CC(c2ccccc2C(F)(F)F)=NO1` (stereo not given), the inhibition was 5.04%.

As to `O=C(c1ncn2c1c(=O)[nH]c1ccccc12)N1CCc2ccccc2C1`, the inhibition was -1.56%.

Consider `COc1ccc([C@H]2OC(=O)C[C@H]2C(=O)N2CCN(c3ccccc3F)CC2)cc1OC`, for which the inhibition is -4.27%.

On to `C=CC1=C(C(=O)O)N2C(=O)[C@@H](NC(=O)/C(=N/OCC(=O)O)c3csc(N)n3)[C@H]2SC1`, for which the inhibition is 28.6% (active).

In the case of `COc1ccc(-c2cc3c(c4c2ccn4C)C2CCC3C2)cn1` (stereo not given), the inhibition was 32.2% (active).

Turning to `CCC(=O)Nc1ccc2c(c1)C(=O)N(C)[C@H]1CC[C@H](CC(=O)NCCOC)O[C@@H]1CO2`, the inhibition was 5.57%.

For `O=C(O)C(CCc1ccccn1)c1ccccc1` (stereo not given), the inhibition is 0.25%.

Take `CCOc1ccc(-n2c(SCC(=O)Nc3cc(C)c(NC(=O)c4ccccc4)cc3OC)nnc2-c2cccs2)cc1`: the inhibition was 2.3%.

On to `O=c1[nH]c2ccccc2n2c(-c3ccccc3)nnc12`, for which the inhibition is 85.2% (active).

As to `COc1ccc(N=C2C=CC(=O)O2)cc1`, the inhibition was 48.5% (active).

Consider `c1ccc2c(c1)CSc1sccc1C2=C1CCNCC1`, for which the inhibition was -3.7%.

Take `CCc1ccccc1NC(=O)CSc1nnc(-c2cccs2)o1`: the inhibition was -1.47%.

Regarding `CC1CCN(c2ccc(C(=O)O)cc2NS(=O)(=O)c2ccc(Br)s2)CC1`, the inhibition was -1.42%.

On to `Cc1cccc(NC(=O)CSc2nc3c(c(=O)[nH]2)CCCC3)c1C`, for which the inhibition was -0.58%.

On to `COc1ccc(N2CCN(CCNS(=O)(=O)c3ccc(Cl)s3)CC2)cc1`, for which the inhibition was -1.47%.

On to `CCn1c(SCC(C)=O)nc2sc3c(c2c1=O)CCCC3`, for which the inhibition was -4.09%.

Turning to `COC(=O)C[C@@H]1CC[C@@H]2[C@H](COc3ccc(NC(=O)c4cccc(F)c4)cc3C(=O)N2C)O1`, the inhibition was -3.84%.

As to `Cc1ccc(-n2c(N)c(C(=O)N3CCOCC3)sc2=S)c(C)c1`, the inhibition was 2.33%.

As to `Cc1cc(NS(=O)(=O)c2ccc(NC(=S)NC(=O)c3ccc(F)cc3Cl)cc2)no1`, the inhibition was -2.11%.

As for `CC(C(=O)Nc1ccc(O)c(C(=O)O)c1)N1C(=O)/C(=C/c2cccs2)SC1=S` (stereo not given), the inhibition was 26.4% (active).

Consider `O=C(CSc1nncs1)NC1CCCc2ccccc21` (stereo not given), for which the inhibition is 2.99%.

In the case of `O=C(NN1C(=O)C2C3C=CC(O3)C2C1=O)c1ccccc1` (stereo not given), the inhibition was -3.32%.

With `CC(=O)NCCc1ccc(S(=O)(=O)N(C)C2CCS(=O)(=O)C2)cc1` (stereo not given), the inhibition is -0.5%.

For `O=C(CSc1cccc[n+]1[O-])NCCCc1ccccc1`, the inhibition was -1.06%.

As to `O=C(Nc1cc(C(F)(F)F)ccc1Cl)c1cc2nc3c(c(C(F)(F)F)n2n1)CCCC3`, the inhibition is -0.92%.

For the molecule `COc1ccc(C(=O)NN2C(=O)C3C(c4ccccc4)C=CC(c4ccccc4)C3C2=O)cc1` (stereo not given), the inhibition is -3.24%.

As for `CN(CCOc1ccccc1)C(=O)c1cc(-c2ccco2)nc2ccccc12`, the inhibition is 29.2% (active).

With `CC(=O)c1cccc(NC(=O)CN2C(=O)c3cccnc3Oc3ccc(Cl)cc32)c1`, the inhibition is 1.98%.

On to `O=C(NC(Cc1c[nH]c2ccccc12)C(=O)O)/C(=C/c1ccco1)NC(=O)c1ccccc1` (stereo not given), for which the inhibition is 25.5% (active).

Values taken from PubChem BioAssay AID652257 (The Scripps Research Institute Molecular Screening Center, 2013).
